{
  "source": "PubChem BioAssay (NCATS)",
  "key": {"[1]": {"system": "SKOV3", "assay": "Primary qHTS to identify gynecologic anti-cancer compounds using libraries of approved drugs and bioactive compounds (AID 1345084); also: nearly all actives have a fitted effect of over 55% in size", "details": "Gynecologic cancer cell panel viability, ATPlite luminescence, 48 h; series mostly up to 57.5 µM", "procedure,_shortened": "(§1)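 Five-concentration response, 48 h; readout is ATP-driven luciferase luminescence.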"}, "[2]": {"system": "Tov112D", "assay": "Primary qHTS to identify gynecologic anti-cancer compounds using libraries of approved drugs and bioactive compounds (AID 1345084)", "details": "Gynecologic cancer cell panel viability, ATPlite luminescence, 48 h; series mostly up to 57.5 µM", "procedure,_shortened": "as §1"}},
  "note": "Results filed as inconclusive are left out. Where a call stands in place of a potency, no number is given. Activity calls are given as the source filed them. Calls follow the shape of the dose curve; as a rule, active = well fitted cell-killing curve with a large enough effect; inconclusive = small, poorly fitted or top-dose-only effect, or effect the other way; inactive = flat fitted curve, though single readings scatter. Potency is read from the fitted curve at half-maximal effect.",
  "data": [
    {"smiles": "C=C1C(=O)OC2/C=C(\\C)CC/C=C(\\C=O)C(OC)C(OC(=O)C(C)CC)C12", "note": "(configuration not stated)", "values": [
      {"measurement": "Potency", "setting": "[1]", "result": "inactive"},
      {"measurement": "Potency", "setting": "[2]", "result": "inactive"}
    ]},
    {"smiles": "C=C1CC(=O)C2OC2(C)CC2OC(=O)C(=C)C2C(O)C1OC(=O)/C(C)=C\\C", "note": "(configuration not stated)", "values": [
      {"measurement": "Potency", "setting": "[1]", "result": "inactive"},
      {"measurement": "Potency", "setting": "[2]", "result": "inactive"}
    ]},
    {"smiles": "C=C1C(=O)O[C@@H]2/C=C(/C)[C@@H](OC(C)=O)C/C=C(\\C)C[C@@H](OC(=O)/C(=C/CO)CO)[C@@H]12", "values": [
      {"measurement": "Potency", "setting": "[1]", "result": "inactive"},
      {"measurement": "Potency", "setting": "[2]", "result": "inactive"}
    ]},
    {"smiles": "CC1OC2OC(=O)C3(C)CC4C5(CO5)C5=CC(=O)OC(C)(C)C5=CC(=O)C4(C)C(C1=O)C23", "note": "(configuration not stated)", "values": [
      {"measurement": "Potency", "setting": "[1]", "result": "inactive"},
      {"measurement": "Potency", "setting": "[2]", "result": "inactive"}
    ]},
    {"smiles": "C=C1CC2OC(=O)C(COC)C2C(OC(=O)/C(C)=C\\C)CC2(C)OC1=CC2=O", "note": "(configuration not stated)", "values": [
      {"measurement": "Potency", "setting": "[1]", "result": "inactive"},
      {"measurement": "Potency", "setting": "[2]", "result": "inactive"}
    ]},
    {"smiles": "CC[C@H](C)/C=C(C)/C=C/C1=CC2=CC(=O)[C@]3(C)OC(=O)[C@@H](C(C)=O)[C@@H]3C2=CO1", "values": [
      {"measurement": "Potency", "setting": "[1]", "result": "inactive"},
      {"measurement": "Potency", "setting": "[2]", "result": "inactive"}
    ]},
    {"smiles": "O=C(NCCCNC(=O)c1ccc[nH]c1=O)c1cc(-c2ccccc2)on1", "values": [
      {"measurement": "Potency", "setting": "[1]", "result": "inactive"},
      {"measurement": "Potency", "setting": "[2]", "result": "inactive"}
    ]},
    {"smiles": "Cn1sc(=O)n(Cc2ccccc2)c1=O", "values": [
      {"measurement": "Potency", "setting": "[1]", "result": "inactive"},
      {"measurement": "Potency", "setting": "[2]", "result": "inactive"}
    ]},
    {"smiles": "CC(=O)c1c(C)cc2cccc(O)c2c1O[C@@H]1O[C@H](CO)[C@@H](O)[C@H](O)[C@H]1O", "values": [
      {"measurement": "Potency", "setting": "[1]", "result": "inactive"},
      {"measurement": "Potency", "setting": "[2]", "result": "inactive"}
    ]},
    {"smiles": "CC1CC(=O)C2=C(C1)C1OC1C1(O)C2C(=O)c2cccc(O)c2C1O", "note": "(configuration not stated)", "values": [
      {"measurement": "Potency", "setting": "[1]", "result": "inactive"},
      {"measurement": "Potency", "setting": "[2]", "result": "89.1 nM (active)"}
    ]},
    {"smiles": "CC1(C)CC[C@]2(C(=O)O[C@@H]3O[C@H](CO)[C@@H](O)[C@H](O)[C@H]3O)CC[C@]3(C)C(=CCC4[C@@]5(C)CC[C@H](O[C@@H]6O[C@H](C(=O)O)[C@H](O)[C@H](O)[C@H]6O)C(C)(C)C5CC[C@]43C)[C@@H]2C1", "note": "(some centres not stated)", "values": [
      {"measurement": "Potency", "setting": "[1]", "result": "inactive"},
      {"measurement": "Potency", "setting": "[2]", "result": "inactive"}
    ]}
  ]
}
